Shown are actives, neighbours in structure and some others; about 2.9% of the full set was active somewhere.
E-sel TNF inh = TNF alpha driven E-selectin expression inhibition; HUVEC TNFa-induced E-selectin immunofluorescence, high content; inhibition, % at 2 µM; 0.71% of 120,000 active; AID 1246;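 active = inhibition above the batch mean plus 3 SD, and confirmed as a hit on visual image review, cut at about 43% in these data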;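 also: 0% = TNF-stimulated DMSO wells and 100% = unstimulated control wells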
Candida biofilm = kills Candida albicans biofilms. C. albicans biofilm + clotrimazole, Alamar Blue. inhibition, % at 6 µM. 0.14% of 85,000 active. AID 834;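 active = inhibition above 20%; inactive = inhibition below 20%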;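 also: preformed 24 hr biofilms exposed to compound for 48 hr; 0% = biofilm without compound and 100% = blank killed by clotrimazole plus chlorhexidine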
ERb SRC1 inh = ER-beta (human) coactivator binding inhibition | Q92731 | TR-FRET ER-beta LBD / SRC1-Cy5 peptide binding; receptor agonist-loaded with 1 µM estradiol | inhibition, % at 25.6 µM | 1.3% of 86,000 active | AID 633;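 active = compounds whose percent inhibition of the receptor-coactivator binding signal exceeds about 50% in the single-dose screen, limit read from the data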;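 also: 0% = receptor plus peptide wells without compound and 100% = peptide-only wells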
Target sequence (Q92731 whole entry, looked up, the tested form may be a part): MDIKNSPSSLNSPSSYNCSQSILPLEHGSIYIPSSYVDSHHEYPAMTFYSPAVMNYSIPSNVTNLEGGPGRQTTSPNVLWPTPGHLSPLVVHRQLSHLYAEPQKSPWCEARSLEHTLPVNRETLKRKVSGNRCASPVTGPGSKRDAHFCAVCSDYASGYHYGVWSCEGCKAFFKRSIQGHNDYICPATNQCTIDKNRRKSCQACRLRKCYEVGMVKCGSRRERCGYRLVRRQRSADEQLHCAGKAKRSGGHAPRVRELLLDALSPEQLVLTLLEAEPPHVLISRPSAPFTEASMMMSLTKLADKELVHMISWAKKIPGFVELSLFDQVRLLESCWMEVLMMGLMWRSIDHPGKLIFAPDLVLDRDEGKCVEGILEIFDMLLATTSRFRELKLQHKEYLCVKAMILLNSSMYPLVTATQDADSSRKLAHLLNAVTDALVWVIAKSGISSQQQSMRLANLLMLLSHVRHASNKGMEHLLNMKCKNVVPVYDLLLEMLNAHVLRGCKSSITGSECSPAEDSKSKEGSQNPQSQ
cytoskel mod = cytoskeleton assembly modification. 0.18% of 91,000 active. HUVEC TNFa F-actin phalloidin imaging, high content. AID 836. inhibition, % at 2 µM;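 active = inhibition above the batch mean plus 3 SD and confirmed as a hit by visual image inspection, cut at about 30% in these data, passing the limit was not always enough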
ERa SRC1 inh = blocks coactivator binding to human estrogen receptor alpha. 1.7% of 86,000 active. inhibition, % at 25.6 µM. TR-FRET ER-alpha LBD / SRC-1 peptide, estradiol-bound. P03372; in the data active = inhibition above about 50%;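 also: 0% = receptor plus peptide control and 100% = peptide only without receptor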
ERa coact pot = ER-alpha (human) coactivator binding potentiation; P03372; TR-FRET ERalpha-LBD/SRC-Cy5 coactivator binding, 2 h; 100 = basal binding, no effect; coactivator binding (% of control), % at 25.6 µM; 1.3% of 86,000 active; AID 639; in the data active = activity above about 200%;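 also: binding measured in presence of low estradiol as agonist stimulus; 0% = peptide alone without receptor and 100% = receptor with peptide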
Numbers without * were called inactive; . = not tested or not shown; [ ] = remark or other dose.

SMILES	E-sel TNF inh	Candida biofilm	ERb SRC1 inh	cytoskel mod	ERa SRC1 inh	ERa coact pot
CC1CCN(S(=O)(=O)c2ccc(NC(=O)CSc3ncccc3C(=O)O)cc2)CC1	61.9*	2.6	-9.1	.	-5.2	142.4
Cc1onc(-c2ccccc2)c1C(=O)N/N=C/c1ccc([N+](=O)[O-])s1	-7.2	.	.	.	.	.
Cc1ccccc1-n1c(C)nnc1SCC(=O)N1CC(=O)Nc2ccccc21	3.3	5.6	23.4	.	-2.5	101.1
Cc1ccc(N2CCn3c2nc2c3c(=O)n(CCc3ccccc3)c(=O)n2C)cc1	.	1.1	49.2	.	59.7*[fluorescence artefact?]	182.5
CCCn1c(=O)c2ccccc2n2c(SCc3cc(=O)n4ccsc4n3)nnc12	-13.8	8.6	31.4	30.3	50.4*	88.7
CC(C)N(Cc1nc(-c2ccccc2)no1)C(=O)c1ccc2c(c1)OCO2	3.4	12.0	-4.0	-35.5	-0.6	109.0
COc1ccc(NC(=O)c2cc(CN3C(=O)c4ccccc4C3=O)ccc2OC)cn1	-4.5	6.5	47.2	-10.3	82.6*[fluorescence artefact?]	96.0
CC1CCCC(NC(=O)COC(=O)CCSc2ccccc2)C1C (stereo not given)	-12.1	.	.	.	.	.
COC(=O)c1[nH]c2cc(OC)ccc2c1NC(=O)CN1CCC(C(N)=O)(N2CCCCC2)CC1	2.0	.	.	54.6*	.	.
CCOC(=O)c1c(C(=O)OCC)c(C)n(CCc2ccc(OC)c(OC)c2)c1C	-1.2	.	.	.	.	.
O=C(CSc1nc2ccc([N+](=O)[O-])cc2[nH]1)c1ccc2ccccc2c1	44.2	.	.	-2.5	.	.
Cc1cccc2cc(C(c3nnnn3CC3CCCO3)N3CCc4ccccc4C3)c(=O)[nH]c12 (stereo not given)	.	6.7	-12.6	-2.3	1.6	102.4
COC(=O)c1[nH]c2cc(OC)ccc2c1NC(=O)CN1CCC(C(N)=O)CC1	-23.0	0.3	-0.2	.	-12.6	104.6
Cc1ccc(N/C(CSC(N)=O)=N/S(=O)(=O)c2ccccc2)cc1	-3.7	-0.2	-0.4	1.9	-5.2	94.9
Brc1ccc(-c2nnc(-c3cccnc3)c3conc23)cc1	-20.6	-0.7	24.9	-1.3	69.4*	82.1
Cc1nc(NC2=NCN(CCc3ccccc3)CN2)nc2c(C)cccc12	1.9	3.8	8.3	-3.9	-1.5	98.9
Cc1ccc(-c2nc3ccccc3o2)cc1NC(=O)c1ccc2c(c1)OCO2	-15.6	4.3	1.0	9.5	31.2	265.8*
CC(Oc1ccc(C(C)(C)C)cc1)c1ccnc2nc(/N=C/N(C)C)nn12 (stereo not given)	-36.3	.	.	2.8	.	.
CCOc1cc2[nH]c(=O)n(CCCC(=O)N(C)Cc3ccccc3)c(=O)c2cc1OCC	-30.0	.	.	.	.	.
O=C(Nc1ccc2nn(-c3ccccc3)nc2c1)c1ccc(Br)o1	-17.6	3.7	38.6	.	55.6*	206.6*
O=C(Nc1ccc(-c2nc3ccccc3o2)cc1)c1ccc2c(c1)OCO2	-0.4	7.1	43.8	-3.2	57.2*[fluorescence artefact?]	184.8
O=S(=O)(NCc1csc(-c2ccccc2)n1)c1ccc(Cl)s1	-34.2	7.1	5.8	.	-8.8	93.5
CSc1nnc2c3cc(F)ccc3n(Cc3ccccc3)c2n1	.	-0.4	19.3	.	15.5	336.3*
O=C(CSc1ccc(Cl)cc1)Nc1ccc(N2CCN(C(=O)c3ccco3)CC2)cc1	-7.2	1.4	29.4	5.1	64.3*[fluorescence artefact?]	60.0
Cc1ccc(CN2CCSc3ccc(C(=O)N4CCN(c5ncccn5)CC4)cc32)cc1	-32.9	9.8	29.8	.	24.8	378.2*[fluorescence artefact?]
SMILES	E-sel TNF inh	Candida biofilm	ERb SRC1 inh	cytoskel mod	ERa SRC1 inh	ERa coact pot
COc1cc(OC)cc(C(=O)NCC(=O)OCC(=O)/C=C2/N(C)c3ccccc3C2(C)C)c1	23.8	.	.	.	.	.
COc1ccc(C=O)cc1Oc1nc(Cl)ncc1F	-27.1	.	.	.	.	.
Cc1cccc(NC(=O)CSc2nc(N)c(NC(=O)c3cccs3)c(=O)[nH]2)c1C	-8.2	.	.	.	.	.
O=C(Nc1ccccc1F)C1CCCN(S(=O)(=O)c2cccc3cccnc23)C1 (stereo not given)	-3.8	3.4	52.5*[fluorescence artefact?]	-1.5	2.8	123.1
O=c1[nH]c2cc3c(cc2cc1C(c1nnnn1C1CCCC1)N1CCCc2ccccc21)OCCO3 (stereo not given)	.	0.4	2.4	.	5.5	113.6
Cc1c(NC(=O)c2ccc3c(c2)OCO3)cccc1-c1nc2ccccc2o1	-9.1	2.7	-1.6	7.4	-3.2	126.3
CCc1ccccc1NC(=O)C1c2ccccc2Oc2ccccc21	6.8	.	.	.	.	.
Cc1ccnc(NC(=O)c2ccc(N3C(=O)CCC3=O)cc2)c1	8.6	-1.4	22.1	10.6	21.0	224.3*
